Source: PubChem BioAssay
HCV inh: HCV inhibition | 340,000 tested, 3.4% active | AID 651820 | Huh7.5.1 HCVcc-Cre infection, luciferase reporter, 44 h | Potency, µM (titrated, usually from 41.8 µM), for the others: top-dose activity change, negative = inhibition, hits mostly inhibitors; note: potency is the fitted concentration of half-maximal effect
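Reporter virus HCVcc-Cre (~0.5 moi) infects cells exposed to compound; seeding density 1,000 cells/well with 4 h settling beforehand. Luminescence, 15 sec read, taken 44 h post-infection following a 15 min RT substrate incubation.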
Pf growth 48h: P. falciparum growth inhibition at 48 hours (one generation); AID 504832; 310,000 tested, 5.9% active; P. falciparum luciferase growth in erythrocytes, 48 h; Potency, µM (highest dose often 28.7 µM), without a hit: at the highest dose activity change, negative = inhibition, usual class: inhibitors; note: potency is the fitted concentration of half-maximal effect
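Parasite viability was followed by luminescence of a genomically integrated firefly luciferase. Cultures held 0.1% parasitemia at 2% hematocrit (final), incubated under 5% CO2 at 37 C.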
HCMV antiviral: blocks human cytomegalovirus replication | 410,000 tested, 4.5% active | AID 1259415 | activity change, negative = inhibition, % at 57.5 µM | HFF cells, HCMV-luciferase reporter, 72 h; active compounds read low; in the data active = activity change below about -60%; inconclusive = no clear call, values can overlap the other calls; inactive = above about -39%
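Human foreskin fibroblasts infected with luciferase-reporter HCMV at MOI 1 PFU/cell, compounds at two doses. Luciferase measured 72 h post infection; normalized to buffer-only basal and Salinomycin (10uM) controls.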
Pf growth 96h: P. falciparum growth inhibition at 96 hour, primary screen for plastid delayed-death inhibitors; 320,000 tested, 6.9% active; AID 504834; P. falciparum luciferase reporter growth, 96 h; Potency, µM (top dose mostly 28.7 µM), without a hit: top-dose activity change, negative = inhibition, actives largely listed as inhibitors; note: potency is the fitted concentration of half-maximal effect
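Luminescence readout: decreased luciferase signal marks inhibited growth of reporter-expressing P. falciparum in infected red cells (2% hematocrit, 0.05% parasitemia final), exposed to compound two generations (96 h, 37 C, 5% CO2).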
Starred values were filed as active, the others as inactive; ? = inconclusive; · = not tested or not shown. An excerpt weighted towards active compounds, which were near 13% of everything screened. Unless noted, calls come from the whole dose curve; as a rule, active = well fitted inhibition curve with a large enough effect; inconclusive = small, poorly fitted or top-dose-only effect, or another doubt; inactive = no such curve, though single readings can be large or run the other way. % is set by controls: 0 for no effect and ±100 for the full control effect.

SMILES	HCV inh	Pf growth 48h	HCMV antiviral	Pf growth 96h
CCOC(=O)c1cc(-c2nnc(SCC(=O)Nc3ccc(F)cc3)o2)c(C)nc1C	4%	·	4	12µM*
CCCCn1c(-c2cccc(Br)c2)nc2cc3[nH]c(=O)c(C(C)C)nc3cc21	4%	?	-5	6.6µM*
O=C(NC1CCc2ccccc21)c1cc(COc2ccc(F)cc2Cl)on1 (stereo unspecified)	7%	-3%	-20	-14%
COC(=O)c1sccc1S(=O)(=O)N(CC(=O)NCc1ccc(F)cc1)c1ccc(C)c(C)c1	·	·	3	·
O=c1c2ccccc2[nH]c2ccccc12	?	1.7µM*	16	1.5µM*
CCOC(=O)C1=CCN(S(=O)(=O)c2cccc(Cl)c2)C1c1ccc(F)cc1 (stereo unspecified)	·	·	-23	·
COc1cc(NS(=O)(=O)c2ccc(-c3cc(C)no3)cc2)cc(OC)c1	·	·	-85*	·
Cc1c(C(=O)NCc2ccc3c(c2)OCCO3)sc(=O)n1Cc1cccc(C(F)(F)F)c1	·	·	-79*	·
COc1cccc(CNC(=O)c2cc3c(=O)n(Cc4cccnc4)ccc3nc2C)c1	·	·	-13	·
COc1ccc(CNC(=O)c2sc3nc4n(c(=O)c3c2C)CCCC4)cc1	·	·	-13	·
O=C(Nc1ccc(S(=O)(=O)N2CCOCC2)cc1)c1cc(-c2cc(Cl)ccc2O)n[nH]1	10µM*	0.83µM*	-65*	1.3µM*
CCOC(=O)C1(C)C=C(Nc2ccc(C(=O)O)cc2)C(=O)N1c1ccc(C(=O)O)cc1 (stereo unspecified)	·	·	19	·
Cc1nn(C)c(C)c1CNC(=O)c1cnn2c1NC(c1ccccc1)CC2C(F)(F)F (stereo unspecified)	-19%	11%	?	1%
Clc1ccc(CSc2ncn[nH]2)cc1	-2%	34%	-3	26%
CCC(C)Sc1cccc(-c2nc3ccccn3c2NCc2ccccc2)c1 (stereo unspecified)	?	·	143	·
Cc1c(C(=O)N(Cc2ccc(N(C)C)cc2)CC2CCCO2)oc2ccc(Br)cc12 (stereo unspecified)	·	·	-10	·
N#Cc1c(-c2ccccc2)cc(-c2ccccc2)nc1SCC(=O)Nc1ccc(Cl)cc1	·	·	6	·
CCOc1cccc(C2c3c(-c4cc(C)ccc4O)n[nH]c3C(=O)N2Cc2ccco2)c1 (stereo unspecified)	·	·	-10	·
O=C(Nc1ccc([N+](=O)[O-])cc1)c1ccc(Cn2cc([N+](=O)[O-])cn2)cc1	?	?	-68*	0%
Cc1ccc(NP(=O)(Nc2ccc(C)cc2)Nc2ccc(C)cc2)cc1	?	12µM*	20	?
O=[N+]([O-])c1ccccc1S(=O)(=O)c1ccccc1[N+](=O)[O-]	5%	-3%	8	28%
COCCCOc1ccnc(CS(=O)c2nc3ccccc3[nH]2)c1C (stereo unspecified)	?	40%	-65*	57%
COc1cccc(Cn2c(CNC(=O)C(C)C)nc3cccnc32)c1	·	·	-21	·
Cc1ccc(-n2c(/C=C/c3ccc4c(c3)OCO4)nc3ccccc3c2=O)cc1	4%	?	-102*	?
CCCCCOP(=O)(OCCCCC)C1(NS(=O)(=O)c2ccccc2)C=CC(=O)c2ccccc21 (stereo unspecified)	-5%	9.3µM*	34	7.4µM*
SMILES	HCV inh	Pf growth 48h	HCMV antiviral	Pf growth 96h
Cc1nc2cc([N+](=O)[O-])ccc2c(=O)n1-c1ccc(Br)cc1	-8%	13%	-6	13µM*
Cc1ccc(S(=O)(=O)N(C)Cc2nc(-c3ccccc3)oc2C)cc1	·	·	-1	·
Nc1c(C(=O)CSc2nncn2-c2ccccc2)c(=O)[nH]c(=O)n1C1CC1	5%	?	11	12µM*
COCCCNC(=O)c1sc2nc(C)c(C(=O)Nc3ccc(C)cc3C)c(-c3ccc(Cl)cc3)c2c1N	·	·	16	·
C=CCn1c(SCc2ccc(C#N)cc2)nnc1-c1cccc(OC)c1	-2%	?	-64*	25%
CC(=O)c1cccc(NC(=O)c2ccc3c(c2)CCCC3)c1	11µM*	208%	121	8%
N#Cc1ccc(OCc2nnc(SCC(=O)N3CCCc4ccccc43)n2-c2ccccc2)cc1	-8%	15µM*	-3	3.3µM*
Cc1cc(S(=O)(=O)NCCc2ccccc2)c(C)s1	?	-14%	-98*	7%
